Assay results: PubChem BioAssay
Several values for one entry are separate records, joined by “and”; a condition that tells them apart may be missing. Equal values may be shown once. Activity calls are given as the source filed them. Rule as the data show it, unless noted: active = inhibition above about 80%; inactive = the rest.

Test: growth inhibition, single agents and combos, CRL2098, cell-based, BGB or cisplatin IC20 combos, synergistic combos for chromothripsis tumors (AID 1671454);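 also: cells exposed for 96 h before readout; 0% = vehicle DMSO and 100% = killing by high DMSO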
Settings: CRL2098 osteosarcoma cells, drug combinations, at 0.5 µM, stronger effect = higher value

| SMILES | inhibition |
| --- | --- |
| Cc1ccc2nc(NCCN)c3ncc(C)n3c2c1 | -21.4% (inactive) |
| C[C@]1(c2nc3c(C(N)=O)cccc3[nH]2)CCCN1 | -49.8% (inactive) and -59.1% (inactive) |
| O=C(O)[C@H](Cc1c[nH]c2ccccc12)N1C(=O)c2ccccc2C1=O | -82% (inactive) |
| CN(C)CCN1C(=O)c2cccc3cc(N)cc(c23)C1=O | -63% (inactive) |

Same assay, conditions: CRL2098 osteosarcoma cells, drug combinations, measured here: combination with BGB at IC20, at 0.5 µM, stronger effect = higher value

| SMILES | inhibition |
| --- | --- |
| Cc1ccc2nc(NCCN)c3ncc(C)n3c2c1 | 13.8% |
| C[C@]1(c2nc3c(C(N)=O)cccc3[nH]2)CCCN1 | -12.1% and -70.3% |
| O=C(O)[C@H](Cc1c[nH]c2ccccc12)N1C(=O)c2ccccc2C1=O | -46.6% |
| CN(C)CCN1C(=O)c2cccc3cc(N)cc(c23)C1=O | -22.2% |

Same assay, conditions: CRL2098 osteosarcoma cells, drug combinations, measured here: combination with cisplatin at IC20, at 0.5 µM, stronger effect = higher value

| SMILES | inhibition |
| --- | --- |
| Cc1ccc2nc(NCCN)c3ncc(C)n3c2c1 | -60.3% |
| C[C@]1(c2nc3c(C(N)=O)cccc3[nH]2)CCCN1 | -110% and -65.8% |
| O=C(O)[C@H](Cc1c[nH]c2ccccc12)N1C(=O)c2ccccc2C1=O | -131% |
| CN(C)CCN1C(=O)c2cccc3cc(N)cc(c23)C1=O | -129% |

Test: growth inhibition, single agents and combos, HD-MB03, cell-based, BGB or cisplatin IC20 combos, synergistic combos for chromothripsis tumors (AID 1671455; in the data active = inhibition above about 83%;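 also: 0% = vehicle DMSO and 100% = high DMSO as cytotoxic control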)
Settings: HD-MB03 medulloblastoma cells, at 0.5 µM, stronger effect = higher value

| SMILES | inhibition |
| --- | --- |
| Cc1ccc2nc(NCCN)c3ncc(C)n3c2c1 | -5.33% (inactive) |
| C[C@]1(c2nc3c(C(N)=O)cccc3[nH]2)CCCN1 | -8.8% (inactive) and -9.57% (inactive) |
| O=C(O)[C@H](Cc1c[nH]c2ccccc12)N1C(=O)c2ccccc2C1=O | -20.5% (inactive) |
| CN(C)CCN1C(=O)c2cccc3cc(N)cc(c23)C1=O | 1.51% (inactive) |

Same assay, conditions: HD-MB03 medulloblastoma cells, measured here: combo with BGB at IC20, at 0.5 µM, stronger effect = higher value

| SMILES | inhibition |
| --- | --- |
| Cc1ccc2nc(NCCN)c3ncc(C)n3c2c1 | -7.44% |
| C[C@]1(c2nc3c(C(N)=O)cccc3[nH]2)CCCN1 | -16.2% and -2.73% |
| O=C(O)[C@H](Cc1c[nH]c2ccccc12)N1C(=O)c2ccccc2C1=O | -26.8% |
| CN(C)CCN1C(=O)c2cccc3cc(N)cc(c23)C1=O | -11.9% |

Same assay, conditions: HD-MB03 medulloblastoma cells, measured here: combo with cisplatin at IC20, at 0.5 µM, stronger effect = higher value

| SMILES | inhibition |
| --- | --- |
| Cc1ccc2nc(NCCN)c3ncc(C)n3c2c1 | -1.09% |
| C[C@]1(c2nc3c(C(N)=O)cccc3[nH]2)CCCN1 | -3.64% and -17.6% |
| O=C(O)[C@H](Cc1c[nH]c2ccccc12)N1C(=O)c2ccccc2C1=O | -27.1% |
| CN(C)CCN1C(=O)c2cccc3cc(N)cc(c23)C1=O | 14.4% |

Test: growth inhibition, single agents and combos, UWB1.289, cell-based, BGB or cisplatin combos, synergistic combos for chromothripsis tumors (AID 1671456);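 also: cells exposed to compound for four days; 0% = vehicle DMSO and 100% = killing by high DMSO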
Settings: UWB1.289 ovarian carcinoma cells, at 0.5 µM, stronger effect = higher value

| SMILES | inhibition |
| --- | --- |
| Cc1ccc2nc(NCCN)c3ncc(C)n3c2c1 | -4.12% (inactive) |
| C[C@]1(c2nc3c(C(N)=O)cccc3[nH]2)CCCN1 | -9.31% (inactive) and 2.13% (inactive) |
| O=C(O)[C@H](Cc1c[nH]c2ccccc12)N1C(=O)c2ccccc2C1=O | -10.8% (inactive) |
| CN(C)CCN1C(=O)c2cccc3cc(N)cc(c23)C1=O | -5.91% (inactive) |

Same assay, conditions: UWB1.289 ovarian carcinoma cells, measured here: inhibition with BGB combination, at 0.05 µM, stronger effect = higher value

| SMILES | inhibition |
| --- | --- |
| Cc1ccc2nc(NCCN)c3ncc(C)n3c2c1 | -17.4% |
| C[C@]1(c2nc3c(C(N)=O)cccc3[nH]2)CCCN1 | -8.28% and -17% |
| O=C(O)[C@H](Cc1c[nH]c2ccccc12)N1C(=O)c2ccccc2C1=O | -20.2% |
| CN(C)CCN1C(=O)c2cccc3cc(N)cc(c23)C1=O | -1.98% |

Same assay, conditions: UWB1.289 ovarian carcinoma cells, measured here: inhibition with cisplatin combination, at 0.05 µM, stronger effect = higher value

| SMILES | inhibition |
| --- | --- |
| Cc1ccc2nc(NCCN)c3ncc(C)n3c2c1 | -11.7% |
| C[C@]1(c2nc3c(C(N)=O)cccc3[nH]2)CCCN1 | -23.7% and -11.7% |
| O=C(O)[C@H](Cc1c[nH]c2ccccc12)N1C(=O)c2ccccc2C1=O | -43.5% |
| CN(C)CCN1C(=O)c2cccc3cc(N)cc(c23)C1=O | -18.9% |

Test: growth inhibition, single agents and combos, LFS_MB_2R, cell-based, cisplatin combos, synergistic combos for chromothripsis tumors (AID 1671457);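 also: cells exposed to compound for four days before readout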
Settings: LFS_MB_2R medulloblastoma cells, at 0.5 µM, stronger effect = higher value

| SMILES | inhibition |
| --- | --- |
| Cc1ccc2nc(NCCN)c3ncc(C)n3c2c1 | -14.5% (inactive) |
| C[C@]1(c2nc3c(C(N)=O)cccc3[nH]2)CCCN1 | -25% (inactive) and -15.4% (inactive) |
| O=C(O)[C@H](Cc1c[nH]c2ccccc12)N1C(=O)c2ccccc2C1=O | -17.3% (inactive) |
| CN(C)CCN1C(=O)c2cccc3cc(N)cc(c23)C1=O | -25.1% (inactive) |

Same assay, conditions: LFS_MB_2R medulloblastoma cells, measured here: combination with cisplatin, at 0.5 µM, stronger effect = higher value

| SMILES | inhibition |
| --- | --- |
| Cc1ccc2nc(NCCN)c3ncc(C)n3c2c1 | -10.3% |
| C[C@]1(c2nc3c(C(N)=O)cccc3[nH]2)CCCN1 | -36.7% and -21.6% |
| O=C(O)[C@H](Cc1c[nH]c2ccccc12)N1C(=O)c2ccccc2C1=O | -13% |
| CN(C)CCN1C(=O)c2cccc3cc(N)cc(c23)C1=O | -29.2% |

Same assay, conditions: LFS_MB_2R medulloblastoma cells, measured here: combination with cisplatin, at 5 µM, stronger effect = higher value

| SMILES | inhibition |
| --- | --- |
| Cc1ccc2nc(NCCN)c3ncc(C)n3c2c1 | 15.9% |
| C[C@]1(c2nc3c(C(N)=O)cccc3[nH]2)CCCN1 | -29.1% and -120% |
| O=C(O)[C@H](Cc1c[nH]c2ccccc12)N1C(=O)c2ccccc2C1=O | -8.45% |
| CN(C)CCN1C(=O)c2cccc3cc(N)cc(c23)C1=O | -2.51% |

Test: growth inhibition, MDA-MB-436, cell-based, BGB or cisplatin combos, synergistic combos for chromothripsis tumors (AID 1671458; call rule not given here;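 also: cells exposed for 96 hours; 0% = vehicle DMSO and 100% = killing by high DMSO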)
Settings: MDA-MB-436 breast carcinoma growth inhibition, drug combinations; at 0.5 µM; stronger effect = higher value

| SMILES | inhibition |
| --- | --- |
| Cc1ccc2nc(NCCN)c3ncc(C)n3c2c1 | -3.06% (inactive) |
| C[C@]1(c2nc3c(C(N)=O)cccc3[nH]2)CCCN1 | -1.32% (inactive) and -13.2% (inactive) |
| O=C(O)[C@H](Cc1c[nH]c2ccccc12)N1C(=O)c2ccccc2C1=O | -15.2% (inactive) |
| CN(C)CCN1C(=O)c2cccc3cc(N)cc(c23)C1=O | -8.14% (inactive) |

Same assay, conditions: MDA-MB-436 breast carcinoma growth inhibition, drug combinations; measured here: BGB combination; at 0.5 µM; stronger effect = higher value

| SMILES | inhibition |
| --- | --- |
| Cc1ccc2nc(NCCN)c3ncc(C)n3c2c1 | -13.7% |
| C[C@]1(c2nc3c(C(N)=O)cccc3[nH]2)CCCN1 | -3.82% and -21.5% |
| O=C(O)[C@H](Cc1c[nH]c2ccccc12)N1C(=O)c2ccccc2C1=O | -12% |
| CN(C)CCN1C(=O)c2cccc3cc(N)cc(c23)C1=O | -8.98% |
